Experimental data published in the supplement of paper PMC11172423.
Values without a mark were called inactive.

These compounds were tested on Madurella mycetomatis MM55 (assay: growth relative to untreated control; higher = less inhibition, active = 20 or less). Settings: 25 µM.
Procedure: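 Hyphal fragments of M. mycetomatis MM55 or F. senegalensis CBS197.79 in RPMI 1640/MOPS were exposed to each MMV COVID Box or Global Health Priority Box compound at 100 or 25 µM for 7 days at 37 °C. Viability was read with MTS (490 nm, M. mycetomatis) or resazurin (600 nm, F. senegalensis), background-corrected with a medium-only control and expressed as % growth relative to the untreated growth control. Inhibition of more than 80% was taken as growth inhibition.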

| SMILES | growth |
| --- | --- |
| CN(C)CCn1c(Nc2cc(Cl)cc(C(F)(F)F)c2)nc2cnc(NC3CCC3)cc21 | 80.9% |
| CN(C)[C@@H]1C(=O)C(C(N)=O)=C(O)[C@@]2(O)C(O)=C3C(=O)c4c(O)cccc4[C@@](C)(O)[C@H]3C[C@@H]12 | 102% |
| CC1(C)C(/C=C(\Cl)c2ccc(Cl)cc2)C1C(=O)OC(C#N)c1ccc(F)c(Oc2ccccc2)c1 (stereo not given) | 119% |
| COc1ccc(CCN2CCC(Nc3nc4ccccc4n3Cc3ccc(F)cc3)CC2)cc1 | 3.51% (active) |
| COc1ccc(Cc2nccc3cc(OC)c(OC)cc23)cc1OC | 78% |
| Cc1nc(N(C)C)nc(OC(=O)N(C)C)c1C | 109% |
| CC1(C)C(C=C(Cl)Cl)C1C(=O)OCc1cccc(Oc2ccccc2)c1 (stereo not given) | 78.1% |
| CNC(=O)Oc1cccc2c1OC(C)(C)O2 | 95.6% |
| CC[C@@H](C(=O)[C@@H](C)[C@@H](O)[C@H](C)[C@@H]1O[C@@H]([C@@H](CC)C(=O)O)CC[C@@H]1C)[C@H]1O[C@]2(C=C[C@@H](O)[C@]3(CC[C@@](C)([C@H]4CC[C@](O)(CC)[C@H](C)O4)O3)O2)[C@H](C)C[C@@H]1C | 124% |
| CCOP(=S)(OCC)Oc1nc(Cl)c(Cl)cc1Cl | 142% |
| CN1C2CCC1CC(C#N)C2 (stereo not given) | 85.6% |
| CCS(=O)c1c(C#N)nn(-c2c(Cl)cc(C(F)(F)F)cc2Cl)c1N (stereo not given) | 91.7% |
| CCN(CC)c1nc(C)cc(OP(=S)(OC)OC)n1 | 110% |
| Cc1sc2c(c1C)C(c1ccc(Cl)cc1)=N[C@@H](CC(=O)OC(C)(C)C)c1nnc(C)n1-2 | 97.1% |
| NCCc1cn(S(=O)(=O)c2c(Cl)nc3sccn23)c2ccccc12 | 79.9% |
| CC(C)(C)Nc1cc2c(cn1)nc(Nc1cc(Cl)cc(C(F)(F)F)c1)n2C1CCNC1 (stereo not given) | 8.45% (active) |
| CN1C(=O)C(C(=O)Nc2ccc(Cl)c(Cl)c2)C(=O)N(C)C1=O | 56% |
| CNC(=O)Oc1ccccc1OC(C)C | 120% |
| O=C(NC(=O)c1c(F)cccc1F)Nc1ccc(Cl)cc1 | 99.6% |
| COP(=S)(OC)Oc1nc(Cl)c(Cl)cc1Cl | 88.5% |

Same assay, conditions: 100 µM

| SMILES | growth |
| --- | --- |
| CN(C)CCn1c(Nc2cc(Cl)cc(C(F)(F)F)c2)nc2cnc(NC3CCC3)cc21 | 104% |
| CN(C)[C@@H]1C(=O)C(C(N)=O)=C(O)[C@@]2(O)C(O)=C3C(=O)c4c(O)cccc4[C@@](C)(O)[C@H]3C[C@@H]12 | 82.5% |
| CC1(C)C(/C=C(\Cl)c2ccc(Cl)cc2)C1C(=O)OC(C#N)c1ccc(F)c(Oc2ccccc2)c1 (stereo not given) | 119% |
| COc1ccc(CCN2CCC(Nc3nc4ccccc4n3Cc3ccc(F)cc3)CC2)cc1 | 4.43% (active) |
| COc1ccc(Cc2nccc3cc(OC)c(OC)cc23)cc1OC | 83.4% |
| Cc1nc(N(C)C)nc(OC(=O)N(C)C)c1C | 137% |
| CC1(C)C(C=C(Cl)Cl)C1C(=O)OCc1cccc(Oc2ccccc2)c1 (stereo not given) | 151% |
| CNC(=O)Oc1cccc2c1OC(C)(C)O2 | 129% |
| CC[C@@H](C(=O)[C@@H](C)[C@@H](O)[C@H](C)[C@@H]1O[C@@H]([C@@H](CC)C(=O)O)CC[C@@H]1C)[C@H]1O[C@]2(C=C[C@@H](O)[C@]3(CC[C@@](C)([C@H]4CC[C@](O)(CC)[C@H](C)O4)O3)O2)[C@H](C)C[C@@H]1C | 70.3% |
| CCOP(=S)(OCC)Oc1nc(Cl)c(Cl)cc1Cl | 111% |
| CN1C2CCC1CC(C#N)C2 (stereo not given) | 117% |
| CCS(=O)c1c(C#N)nn(-c2c(Cl)cc(C(F)(F)F)cc2Cl)c1N (stereo not given) | 92.4% |
| CCN(CC)c1nc(C)cc(OP(=S)(OC)OC)n1 | 99.4% |
| Cc1sc2c(c1C)C(c1ccc(Cl)cc1)=N[C@@H](CC(=O)OC(C)(C)C)c1nnc(C)n1-2 | 4.14% (active) |
| NCCc1cn(S(=O)(=O)c2c(Cl)nc3sccn23)c2ccccc12 | 2.9% (active) |
| CC(C)(C)Nc1cc2c(cn1)nc(Nc1cc(Cl)cc(C(F)(F)F)c1)n2C1CCNC1 (stereo not given) | 7.09% (active) |
| CN1C(=O)C(C(=O)Nc2ccc(Cl)c(Cl)c2)C(=O)N(C)C1=O | 10.4% (active) |
| CNC(=O)Oc1ccccc1OC(C)C | 129% |
| O=C(NC(=O)c1c(F)cccc1F)Nc1ccc(Cl)cc1 | 81% |
| COP(=S)(OC)Oc1nc(Cl)c(Cl)cc1Cl | 106% |
